Lassa entry inh: blocks Lassa virus binding to or entry into cells; Potency, µM (titrated, usually from 37.9 µM), for inactives: top-dose activity change, negative = inhibition, usual class: inhibitors; AID 540256; 300,000 tested, 1.2% active; Lassa virus pseudotype entry inhibition, cell reporter; calls by dose curve; tested in HEK293 cells; further: potency means the concentration at half of the fitted maximal effect; on the % scale 0 is the no-effect control and ±100 the full control effect; nearly all actives have a fitted effect of over 50% in size
MARV entry inh: blocks Marburg virus binding to or entry into cells. Marburg virus pseudotyped entry inhibition, cell reporter. Potency, µM (doses to about 37.8 µM), for inactives: at the top dose activity change, negative = inhibition, usual class: inhibitors. 300,000 tested, 1.8% active. AID 540276; calls by dose curve; tested in HEK293 cells; further: potency means the concentration at half of the fitted maximal effect; on the % scale 0 is the no-effect control and ±100 the full control effect
AMA1-RON2 inh: inhibitors of Plasmodium falciparum AMA1-RON2 interaction; AlphaScreen AMA1-biotinylated RON2 peptide binding; Potency, µM (highest dose often 58.2 µM), for the others: at the top dose activity change, negative = inhibition, most hits filed as inhibitors; 360,000 tested, 0.2% active; active means well fitted inhibition curve with a large enough effect; inconclusive means small, poorly fitted or top-dose-only effect; inactive means no such curve, though single readings can be large or run the other way;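 further: potency means the concentration at half of the fitted maximal effect; 0% = vehicle wells and -100% = peptide control; nearly all actives have a fitted effect of over 45% in size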
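AMA1 (3D7) with his tag at 25 nM final met compounds first, then biotinylated RON2 peptide at 25 nM; detection used donor plus acceptor beads, 10 µg/mL apiece, read by AlphaScreen after 30 min at room temperature.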
Shiga inhibitor: Shiga toxin inhibition | AID 2315 | 290,000 tested, 9.2% active | Vero cells, Shiga toxin protein synthesis inhibition reporter | inhibition, % at 38.7 µM; in the data active means inhibition mostly above about 28%, no sharp cut-off; inactive means mostly below about 43%; further: 0% is about no effect
Cycloheximide cs: counter-screen hit for Shiga toxin inhibitors, cycloheximide. AID 2314. max response, %. 300,000 tested, 12% active. cell reporter, cycloheximide protein synthesis inhibition counterscreen; in the data active means max response mostly above about 13%, no sharp cut-off; inactive means mostly below about 14%; further: read at 38.3 µM for the half of the compounds with a filed dose; 0% is about no effect
* marks the source's active call; other numbers are inactive results; ? = inconclusive; / = no result shown; [ ] = remark or other dose. Only a selection was taken, and hits are over-represented in it overall.

SMILES	Lassa entry inh	MARV entry inh	AMA1-RON2 inh	Shiga inhibitor	Cycloheximide cs
COc1ccc(C2C(C(=O)Nc3ccc(OC)c(OC)c3)c3ccccc3C(=O)N2C)cc1 (stereo not given)	/	?	-1.1%	-7.0	-1.8
CCOc1ccc(C(=O)OC2CCN(C)CC2)cc1	1.5%	?	4.0%	25.8	14.0*
Cn1cnc2cc(OC(=O)c3ccccc3)ccc21	20.1%	14.2%	3.4%	107.9*	48.5*
O=Nc1ccc(O)c2ncccc12	/	/	-20.7%	44.2*	55.7*
Cc1nc(SCCC(=O)O)c2ccccc2n1	16.8%	-0.5%	-0.2%	-8.3	-0.1
COc1ccc2c(c1)CCc1c(C(=O)N3CCCCCC3)noc1-2	48.2%[14.3 µM]	1.2%	-9.2%	114.5*	46.5*
O=C(NC(=S)Nc1ccc(N2CCOCC2)c(Cl)c1)c1cccs1	3.5%[46.1 µM]	?	-19.1%	59.7*	30.3*
COc1ccc(Cl)c(-c2cc(C(=O)Nc3ccccc3)[nH]n2)c1	/	/	2.9%	/	/
Cc1ccc(Nc2c(-c3ccccn3)nc3cccc(C)n23)cc1	/	/	-84.3%	1.1	-4.7
Cc1ccc(CSc2nnc(SCC(=O)N/N=C/C=C/c3ccco3)s2)cc1	?	?	-5.2%[2.32 µM]	3.4	16.1
COc1ccc(CN2C(=O)CSCC2(C)C(=O)NCc2ccccc2)cc1 (stereo not given)	/	/	-7.1%	/	/
CCOC(=O)c1sc(NC(=O)c2ccc(OC(C)=O)cc2)nc1C	/	?	-4.5%	55.7*	20.6*
O=C(CCc1nc(-c2ccccc2)no1)NC1CCCCC1	2.1%	22.5%	-3.7%	28.6	12.4*
COc1ccccc1-c1cnn2c(NCc3ccccc3)cc(C)nc12	/	/	141.7%	33.7	11.8
Cc1nc2ccc(NC(=O)CCS(=O)(=O)c3ccccc3)cc2s1	22.4%	?	9.6%	94.3*	47.0*
COc1ccccc1CNCCSc1nnnn1C	15.9%[46.1 µM]	-2.3%[46.1 µM]	/	/	/
CNC(=O)C1(C)C=CCN1C(=O)c1ccccc1 (stereo not given)	5.1%	-27.9%	-6.6%	-13.9	-2.9
COc1ccccc1NS(=O)(=O)c1cccc(NC(=O)Nc2ccc(Cl)cc2)c1	6.31µM*	?	-8.4%	21.7	1.2
COc1ccc(-c2cn3c(C)c(C(=O)N4CCN(c5ccccc5)CC4)sc3n2)cc1	/	/	-3.2%	/	/
Brc1c(CSc2nc3ccccc3s2)nc2ncccn12	11.0%	?	-7.5%	42.8	23.5*
CCOc1ccc(N(CC(=O)NCc2ccccc2OC)S(C)(=O)=O)cc1	?	28.2%	-4.7%	91.7*	42.6*
C[C@@H]1COC(=O)[C@@H](CC(=O)OC(C)(C)C)C/C=C\C[C@H](CC(=O)NCCO)C(=O)N1	/	/	-0.9%	/	/
CCOc1ccc(-c2nc(-c3cccs3)c(CC(=O)O)s2)cc1OC	?	11.5%[46.1 µM]	-5.9%	47.8	23.8*
Cc1nn(CCOc2ccccc2)c(=O)n1-c1ccc(F)cc1	?	-4.9%	-13.4%	61.7*	32.1*
COc1cc(N)ccc1NC(=O)c1cccs1	5.0%	?	-1.9%	6.0	13.2*
SMILES	Lassa entry inh	MARV entry inh	AMA1-RON2 inh	Shiga inhibitor	Cycloheximide cs
O=C(CSc1nnc(-c2ccccc2Cl)o1)N1CCCCC1	/	/	15.3%	83.2*	37.4*
O=C(CCCOc1ccccc1)Nc1cccc([N+](=O)[O-])c1	4.2%	-2.3%[46.1 µM]	0.5%	82.4*	21.3*
Nc1nnc(SCC(=O)Nc2cccc(F)c2)s1	-6.3%[46.1 µM]	?	/	/	/
Fc1cccc(C2NN=C(c3ccccc3)S2)c1 (stereo not given)	?	?	14.3%	112.2*	73.0*
Cc1cnc(C(=O)NCC(=O)Nc2ccccc2Br)cn1	25.6%	1.0%[46.1 µM]	2.2%	/	/
Cc1c(CN2CCN(CC(C)C)C(CCO)C2)[nH]c2ccc(Cl)cc12 (stereo not given)	-26.9%[46.1 µM]	?	10.1%	8.4	-1.6
CCn1c(C)c(C(=O)c2ccccc2)c(C#N)c1C(=O)O	/	/	-12.4%	25.4	20.6*
C/C(=N\NC(=O)C(N)=O)c1ccc(NC(=O)c2cccs2)cc1	10.4%	-4.9%[46.1 µM]	-18.5%	68.9*	33.1*
Cc1ccc2nc(-c3ccc(NC(=O)CCS(=O)(=O)c4ccccc4)cc3)sc2c1	1.84µM*	?	-13.9%	64.9*	47.0*
CN(C)/C=C1/Sc2ccccc2C1=O	18.9%	4.3%	-16.3%	34.1	31.9*
O=C(NN=C1CCCCCCC1)c1ccc2ccccc2n1	-6.0%[46.1 µM]	?	91.7%	26.6	17.3*
Cc1cc(NC(=O)c2cccs2)no1	?	?	6.8%	57.1*	32.5*
Cc1c(C)c2ccc(OCC(=O)c3ccccc3)cc2oc1=O	/	/	0.0%	23.5	3.6
Cc1ccc(-c2cc(=O)c3cc(F)ccc3[nH]2)cc1	14.8%	-21.6%	-2.1%	17.7	15.7*
CCOC(=O)c1nc(N/N=C/c2ccccc2)sc1Br	?	-10.1%[46.1 µM]	28.6%	20.8	13.3*
COc1ccc(NC(=O)c2cc(-c3ccco3)on2)cc1OC	17.2%	14.5%[46.1 µM]	2.8%	27.7	16.6
COc1ccc(OC)c(NC(=O)COC(=O)CC2CCCCC2)c1	19.5%	20.2%	-3.9%	/	/
COc1cccc(NC(=O)c2ccc3c(c2)CCCC3)c1	/	/	12.6%	73.0*	48.8*
Cc1ccc2nc(NC(=O)CN3CCN(c4ccccn4)CC3)sc2c1	-23.8%[46.1 µM]	1.3%[46.1 µM]	5.1%	15.8	-2.8
CC(N)c1csc(Nc2ncccn2)n1 (stereo not given)	/	/	109.6%	/	/
O=C(COC(=O)c1c[nH]c2ccccc12)Nc1ccc(F)cc1	/	/	-1.2%	/	/
O=C(COc1cccc([N+](=O)[O-])c1)N/N=C/c1ccco1	/	/	99.6%	-1.9	-2.6
O=C(Cc1ccccc1)NCCSC1CCCCC1	/	/	-7.9%	58.0*	31.1*
CC1=Nn2c(nc3sc4c(c3c2=O)CCCC4)SC1	12.5%	?	7.4%	56.6	23.9*
Cc1ccc(N(C(=O)c2csnn2)C(C(=O)NC(C)(C)C)c2ccncc2)cc1 (stereo not given)	10.0%	3.3%	15.8%	-14.9	9.1
SMILES	Lassa entry inh	MARV entry inh	AMA1-RON2 inh	Shiga inhibitor	Cycloheximide cs
COc1ccccc1-c1cc(C(=O)NCc2cccs2)no1	-2.4%	1.5%	-19.9%	27.9	12.3
CCN(Cc1ccncc1)Cc1c(O)ccc2cc(Br)ccc12	-2.7%	?	15.7%	33.9	2.8
C[C@@H](NC(=O)c1coc(=O)c(Br)c1)c1ccccc1	?	?	5.4%	25.6	20.2*
Cc1ccc(NC(=O)CCS(=O)(=O)c2ccc3nc(C)sc3c2)cc1	1.5%[46.1 µM]	/	-1.2%	6.2	1.0
Nc1nc2ccccc2n1C(=O)c1cccs1	?	?	24.9%	91.3*	50.6*
COc1cccc(CNC(=O)CN(C)S(=O)(=O)c2ccc(Br)s2)c1	-10.3%	-29.1%[46.1 µM]	40.8%	76.0*	22.4*
CSc1nsc(SCC(=O)Nc2nc3ccc(C)cc3s2)n1	/	/	7.7%	34.0	20.0*
CC(=O)N1CCN(c2ccc(NC(=O)c3cccc(Cl)c3Cl)cc2)CC1	17.6%[46.1 µM]	?	51.7%	-0.9	-1.8
